The record followed here is PubChem BioAssay.

Test [1] deals with Plasmodium falciparum Sir2 (PF13_0152, Sir2A). Kind of test: Plasmodium falciparum Sir2A binding compounds – biochemical, small-molecule microarray, 635 nm fluorescence, primary screen (AID 1098).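 Further: score merges spot fluorescence intensity with its signal-to-noise ratio.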 As to conditions: fluorescence 635 nm, higher = more signal.
The nature of test [2]: probe aDKK1 binding to arrayed compounds – biochemical, biotinylated probe, 635/667 nm fluorescence, primary screen (AID 1099).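 Further: score merges 667nm spot fluorescence with signal to noise across triplicate slides.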 As to conditions: small-molecule microarray, higher = more signal.
Test [3] in a line: probe aCHRDL2 binding to arrayed compounds – biochemical, biotinylated probe, 635/667 nm fluorescence, primary screen (AID 1100). As to conditions: small-molecule microarray, higher = more signal.
The nature of test [4]: change in splice reporter luminescence, either direction, cell-based, HEK293, spliceosome inhibition project, primary screen (AID 1101).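 Further: HEK293 cells carrying a splicing-competent luciferase reporter gene; test concentration not given here.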 As to conditions: HEK293 splicing luciferase reporter, 24 h, higher = more signal, called active from +8 up or from −8 down. On the technique in general: A reporter such as luciferase makes a cellular process visible.
In test [5] the target is Fibroblast growth factor 10 (Homo sapiens) (UniProt O15520). The experiment in a line: compounds binding fibroblast growth factor 10 – biochemical, small-molecule microarray, 635 nm fluorescence, primary screen (AID 1102). As to conditions: FGF10 binding, fluorescence 635 nm, higher = more signal.
Test [6] relates to glycogen synthase kinase-3 (GSK3A per assay name; protocol says GSK3B). Kind of test: compounds binding glycogen synthase kinase-3 – biochemical, small-molecule microarray, 635 nm fluorescence, GSK3A, primary screen (AID 1103). Further: the record names both GSK3A and GSK3B. As to conditions: fluorescence 635 nm, higher = more signal.
Test [7] has as its target Epidermal growth factor receptor (Homo sapiens) (UniProt P00533). Kind of test: compounds binding epidermal growth factor receptor – biochemical, small-molecule microarray, 635 nm fluorescence, primary screen (AID 1104).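 Further: score merges 667 nm emission intensity with spot signal to noise over triplicate slides.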 As to conditions: EGFR binding, higher = more signal.
For test [8], the target named is Follistatin-related protein 3 (Homo sapiens) (UniProt O95633). The experiment in a line: compounds binding follistatin-related protein 3 – biochemical, small-molecule microarray, 635 nm fluorescence, primary screen (AID 1105).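 Further: score merges emission near 667 nm and signal to noise per printed spot across three slides.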 As to conditions: FSTL3 binding, higher = more signal.
Test [9] addresses Dickkopf-related protein 1 (Homo sapiens) (UniProt O94907). Kind of test: small molecules binding DKK1 protein – biochemical, small-molecule microarray, 635 nm fluorescence scan, primary screen (AID 1106).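 Further: score merges emission near 667 nm with signal to noise over three replicate slides.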 As to conditions: higher = more signal.
The subject of test [10] is Inhibin beta A chain (activin A). Kind of test: small molecules binding activin A – biochemical, small-molecule microarray, 635 nm fluorescence scan, primary screen (AID 1107).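 Further: mouse activin A protein probed at 4.33 µg/mL on printed slides; score merges bound-protein fluorescence near 667 nm with spot signal-to-noise.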 As to conditions: INHBA, higher = more signal.
The subject of test [11] is Human papillomavirus type 1a protein E7 (residues 44-93). The experiment in a line: small molecules binding HPV E7 44-93 – biochemical, small-molecule microarray, residues 44-93, 635 nm fluorescence, primary screen (AID 1108).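 Further: E7 fragment applied at 1 µg/mL in TBST for 1 h at 4 C; score combines spot fluorescence with its signal to noise ratio.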 As to conditions: fluorescence 635 nm, higher = more signal.
Test [12] is described as follows: hepatitis C replication reporter changes, two-sided – Huh7 cells, luciferase reporter, HCV replication inhibitor project, primary screen (AID 1109).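 Further: huh7 hepatoma cells harbouring a luciferase neomycin HCV replicon reporter; luciferase luminescence as measure of HCV replicon replication; test concentration not given here.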 As to conditions: Huh7 HCV replicon luciferase reporter, 48 h; higher = more signal.
Test [13] deals with Left-right determination factor 2 (Homo sapiens) (UniProt O00292). The experiment in a line: small molecules binding LEFTY2 protein – biochemical, small-molecule microarray, 635 nm fluorescence scan, primary screen (AID 1110). As to conditions: higher = more signal.
In test [14] the target is Calmodulin-1 (Homo sapiens) (UniProt P0DP23). Kind of test: small molecules binding calmodulin-1 with EGTA – biochemical, small-molecule microarray, Cy5-labelled CALM1, profiling panel (AID 1111).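 Further: labelled calmodulin applied in Tris saline Tween buffer holding calcium plus EGTA and DTT.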 As to conditions: Cy5-CALM1 binding fluorescence, higher = more signal.
Test [15] shares this target. Kind of test: small molecules binding Ca-loaded calmodulin-1 – biochemical, small-molecule microarray, Cy5-labelled CALM1, plus calcium, artefact control for SMM control-protein annotation, profiling panel (AID 1112).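 Further: score merges spot fluorescence with signal to noise from triplicate slides.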 As to conditions: Cy5-CALM1 binding fluorescence, higher = more signal.
Test [16] can be described thus: probe aWnt5a binding to arrayed compounds – biochemical, biotinylated probe, 635/667 nm fluorescence, primary screen (AID 1113).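 Further: score merges 667 nm fluorescence intensity with signal-to-noise per printed feature.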 As to conditions: small-molecule microarray, higher = more signal.
Test [17] is described as follows: probe aShh binding to arrayed compounds – biochemical, biotinylated probe, 635/667 nm fluorescence, primary screen (AID 1114).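 Further: probe is biotin-labelled aShh protein from a stem cell growth factor screen; measures binding of labelled protein to compounds printed on the slide; score merges feature fluorescence at 667 nm with signal-to-noise.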 As to conditions: small-molecule microarray, higher = more signal.
A short description of test [18]: probe aNog binding to arrayed compounds – biochemical, biotinylated probe, 635/667 nm fluorescence, primary screen (AID 1115).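 Further: probe is biotinylated aNog protein used at 0.15 µg/mL for 1 h at 4 C; z-score combines 667 nm fluorescence of each spot with its signal to noise.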 As to conditions: small-molecule microarray, higher = more signal.
Test [19] deals with Torsin-1A-interacting protein 1 (Homo sapiens) (UniProt Q5JTV8). The experiment in a line: compound microarray binding of lysate hLAP1 – cell lysate, small-molecule microarray, COS7 lysate, 635/667 nm fluorescence, primary screen (AID 1116). As to conditions: 635 nm fluorescence, higher = more signal.
Test [20] concerns the target Alpha-bungarotoxin (Bungarus multicinctus) (UniProt P60615). The experiment in a line: compounds binding labelled alpha-BTX control protein – biochemical, small-molecule microarray, Alexa647 label, 635/667 nm fluorescence, artefact control for SMM control protein annotation, profiling panel (AID 1117). As to conditions: alpha-BTX-A647 binding fluorescence, higher = more signal.

Structures are written as SMILES. Active and inactive are the calls of the source.

Fibroblast growth factor 10 (Homo sapiens), sequence (O15520 whole entry, looked up): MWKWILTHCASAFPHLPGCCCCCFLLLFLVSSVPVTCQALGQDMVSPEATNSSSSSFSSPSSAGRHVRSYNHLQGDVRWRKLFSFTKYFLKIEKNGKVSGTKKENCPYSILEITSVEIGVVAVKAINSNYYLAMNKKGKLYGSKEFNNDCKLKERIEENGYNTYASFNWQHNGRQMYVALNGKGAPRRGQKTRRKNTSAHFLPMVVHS
Alpha-bungarotoxin (Bungarus multicinctus), sequence (P60615 whole entry, looked up): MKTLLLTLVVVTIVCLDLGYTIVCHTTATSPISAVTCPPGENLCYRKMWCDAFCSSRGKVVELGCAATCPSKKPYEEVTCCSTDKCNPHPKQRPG
Torsin-1A-interacting protein 1 (Homo sapiens), sequence (Q5JTV8 whole entry, looked up): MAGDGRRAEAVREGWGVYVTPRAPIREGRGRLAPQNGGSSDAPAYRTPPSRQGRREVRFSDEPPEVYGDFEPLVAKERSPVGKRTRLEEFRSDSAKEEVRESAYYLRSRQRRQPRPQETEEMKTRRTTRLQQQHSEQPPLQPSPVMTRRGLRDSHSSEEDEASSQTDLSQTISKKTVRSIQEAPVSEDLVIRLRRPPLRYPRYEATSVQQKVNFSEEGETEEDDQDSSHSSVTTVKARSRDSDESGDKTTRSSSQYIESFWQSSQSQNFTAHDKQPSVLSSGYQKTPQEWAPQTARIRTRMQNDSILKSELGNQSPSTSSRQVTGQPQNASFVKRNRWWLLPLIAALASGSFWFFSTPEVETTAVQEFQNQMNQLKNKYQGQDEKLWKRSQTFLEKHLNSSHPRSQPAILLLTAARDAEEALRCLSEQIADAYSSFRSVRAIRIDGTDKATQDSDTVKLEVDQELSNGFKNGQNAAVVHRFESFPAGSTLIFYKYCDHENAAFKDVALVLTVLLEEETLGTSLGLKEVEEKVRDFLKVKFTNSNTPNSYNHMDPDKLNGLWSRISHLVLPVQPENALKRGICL
Left-right determination factor 2 (Homo sapiens), sequence (O00292 whole entry, looked up): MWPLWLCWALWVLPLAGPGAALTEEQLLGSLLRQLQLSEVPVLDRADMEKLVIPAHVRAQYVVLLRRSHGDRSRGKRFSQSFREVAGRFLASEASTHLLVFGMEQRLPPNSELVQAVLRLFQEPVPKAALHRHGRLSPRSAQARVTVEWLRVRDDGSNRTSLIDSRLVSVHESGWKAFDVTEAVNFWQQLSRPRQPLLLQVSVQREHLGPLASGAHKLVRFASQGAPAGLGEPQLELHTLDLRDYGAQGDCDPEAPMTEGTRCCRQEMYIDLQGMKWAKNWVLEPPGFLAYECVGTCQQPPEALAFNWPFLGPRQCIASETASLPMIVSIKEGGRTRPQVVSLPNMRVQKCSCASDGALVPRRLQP
Dickkopf-related protein 1 (Homo sapiens), sequence (O94907 whole entry, looked up): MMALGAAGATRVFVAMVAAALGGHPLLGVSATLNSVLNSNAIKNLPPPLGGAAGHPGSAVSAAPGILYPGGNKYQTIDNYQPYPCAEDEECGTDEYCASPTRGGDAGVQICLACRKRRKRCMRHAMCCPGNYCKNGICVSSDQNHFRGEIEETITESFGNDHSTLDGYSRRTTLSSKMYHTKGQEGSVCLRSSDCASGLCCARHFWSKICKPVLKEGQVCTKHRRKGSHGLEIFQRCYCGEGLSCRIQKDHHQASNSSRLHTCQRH
Epidermal growth factor receptor (Homo sapiens), sequence (P00533 whole entry, looked up): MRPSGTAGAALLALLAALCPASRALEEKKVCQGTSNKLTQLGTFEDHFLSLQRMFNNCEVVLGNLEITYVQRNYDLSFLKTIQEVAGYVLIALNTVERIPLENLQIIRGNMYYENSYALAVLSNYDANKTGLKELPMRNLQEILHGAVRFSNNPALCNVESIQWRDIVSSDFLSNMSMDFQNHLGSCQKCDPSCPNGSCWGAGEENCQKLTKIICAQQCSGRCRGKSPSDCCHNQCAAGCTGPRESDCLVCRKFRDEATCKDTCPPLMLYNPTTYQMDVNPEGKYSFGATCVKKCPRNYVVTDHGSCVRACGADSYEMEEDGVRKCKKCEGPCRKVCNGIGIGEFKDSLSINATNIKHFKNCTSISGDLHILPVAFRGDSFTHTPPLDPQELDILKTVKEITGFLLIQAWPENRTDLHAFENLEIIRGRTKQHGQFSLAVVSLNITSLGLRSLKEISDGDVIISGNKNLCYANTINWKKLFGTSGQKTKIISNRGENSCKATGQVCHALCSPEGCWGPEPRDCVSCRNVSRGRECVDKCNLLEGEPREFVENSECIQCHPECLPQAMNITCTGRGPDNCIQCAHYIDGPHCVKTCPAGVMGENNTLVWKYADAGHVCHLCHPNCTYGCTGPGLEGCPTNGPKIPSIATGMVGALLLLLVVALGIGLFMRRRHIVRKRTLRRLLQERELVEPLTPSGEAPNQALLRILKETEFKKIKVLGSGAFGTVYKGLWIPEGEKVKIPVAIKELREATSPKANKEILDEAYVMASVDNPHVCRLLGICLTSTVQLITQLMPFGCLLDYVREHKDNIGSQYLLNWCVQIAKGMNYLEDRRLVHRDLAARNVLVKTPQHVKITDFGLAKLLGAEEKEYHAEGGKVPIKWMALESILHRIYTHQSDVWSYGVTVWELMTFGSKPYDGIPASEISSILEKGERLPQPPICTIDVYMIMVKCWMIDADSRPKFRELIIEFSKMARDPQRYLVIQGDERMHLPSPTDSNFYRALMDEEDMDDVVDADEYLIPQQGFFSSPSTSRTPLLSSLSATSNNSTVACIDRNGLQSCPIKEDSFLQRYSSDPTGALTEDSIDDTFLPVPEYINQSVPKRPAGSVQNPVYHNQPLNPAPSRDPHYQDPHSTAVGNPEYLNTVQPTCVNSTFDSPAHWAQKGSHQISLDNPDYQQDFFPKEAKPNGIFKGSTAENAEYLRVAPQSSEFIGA
Follistatin-related protein 3 (Homo sapiens), sequence (O95633 whole entry, looked up): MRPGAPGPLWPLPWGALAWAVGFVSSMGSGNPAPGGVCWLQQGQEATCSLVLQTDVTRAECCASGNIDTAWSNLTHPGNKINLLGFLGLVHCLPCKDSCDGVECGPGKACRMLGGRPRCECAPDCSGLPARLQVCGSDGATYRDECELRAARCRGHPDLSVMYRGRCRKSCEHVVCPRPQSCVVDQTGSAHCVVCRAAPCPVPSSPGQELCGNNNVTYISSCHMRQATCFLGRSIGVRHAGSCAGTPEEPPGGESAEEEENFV

In the case of `CCCC[C@@H]1C[C@H]1[C@@H](NC(=O)c1ccccc1)c1ccc(C(=O)OC)cc1`, the composite z-score in [1] was 0.798; in test [2] it was 0.393; in [3], 1.18; in test [5] it was -0.358; in [6] it was -0.534; in [7], -1.38. In addition, the composite z-score in test [8] was -0.668; in test [9] it was -1.57; in test [10], 1.19; in test [11] it was -0.541; in [13] it was -1.9; in test [14], 0.155. Also, the composite z-score was 0.685 in test [15]; -0.0236 in test [16]; -0.0849 in test [17]; -1.02 in [18]; -0.679 in [19]; -0.0885 in test [20]. Besides, the values for the z-score in test [4] and in [12] were -2.47 (inactive) and -1.15, respectively.
Turning to `C=CC[C@@]12N=C(c3ccc(OCCCO)cc3)O[C@@H]1c1ccccc1N(C)C2=O`, the composite z-score in test [1] came out at 1.13; in test [2] it was 0.178; in test [3], 0.899; in test [5] it was 1.38; in test [6], 1.32; in test [7], 0.166. The composite z-score in [8] came to 0.964; in [9] it was 0.498; in [10] it was 1.1; in test [11], 1.16; in [13], 0.0838; in test [14] it was 0.422. The composite z-score was -0.206 in test [15]; 0.14 in [16]; 0.547 in [17]; -0.621 in [18]; -0.0062 in [19]; 1.21 in test [20]. Moreover, the z-score is -0.933 (inactive) in test [4] and -1.56 in test [12].
For `COCCOC(=O)N1C(=O)[C@@]2(c3cc(C#Cc4ccc(OC)cc4)ccc31)[C@H](c1ccc(O)cc1)N1[C@H](c3ccccc3)[C@H](c3ccccc3)OC(=O)[C@H]1[C@@H]2C(=O)N1CCc2cc(OC)c(OC)cc2C1`, the composite z-score in [1] was 0.888; in [2] it was 0.267; in test [3], -0.0098; in test [5] it was 0.636; in test [6], 1.2; in test [7] it was 0.386. The composite z-score in [8] is 0.914; in test [9] it was 0.75; in test [10], -0.0186; in test [11], 1.32; in test [13], 0.471; in test [14], 1.74. The composite z-score in [15] was 0.141; in test [16], 0.0017; in [17] it was -0.301; in test [18] it was 0.27; in test [19], 0.796; in test [20], 0.317. Besides, the figures for the z-score in [4] and in [12] were -1.34 (inactive) and -0.296, respectively.
Turning to `C#C[C@H](O[Si](C#Cc1ccc(Oc2ccccc2)cc1)(C(C)C)C(C)C)c1ccccc1`, the composite z-score is 1.39 in test [1]; 0.629 in test [2]; 0.0024 in test [3]; 0.406 in [5]; 0.639 in test [6]; 0.144 in test [7]. Moreover, the composite z-score is 0.563 in [8]; -0.0522 in [9]; -0.0811 in test [10]; 0.922 in [11]; 0.764 in test [13]; -0.355 in test [14]. Moreover, the composite z-score is -0.571 in [15]; -0.0519 in [16]; -0.248 in test [17]; -0.244 in test [18]; 0.692 in test [19]; 0.495 in test [20]. Moreover, the values for the z-score in test [4] and in test [12] were -0.855 (inactive) and -1.73, respectively.
For the molecule `CN1C(=O)C2C=CC(C(O)c3ccco3)N(Nc3ccccc3)C2C1=O` (stereo not given), the composite z-score worked out at 0.307 in test [1]; 0.44 in test [2]; 0.338 in test [3]; 0.953 in test [5]; 0.386 in test [6]; 0.466 in test [7]. Moreover, the composite z-score in [8] is 0.523; in test [9], 0.519; in test [10], 1.16; in test [11] it was 0.282; in [13] it was 0.232; in test [14], -0.276. The composite z-score in [15] is -0.833; in test [16] it was -0.0192; in [17], 0.199; in [18], -0.165; in test [19], 0.272; in [20], 0.35. The z-score in test [4] was 0.883 (inactive); in test [12], 0.0751.
